Screening data: PubChem, National Center for Advancing Translational Sciences (NCATS)
LmPK inhibitor: LmPK (Leishmania mexicana) enzyme inhibition | Q27686 | purified LmPK, Kinase-Glo ATP luminescence, 1 h | Potency, µM (titrated, usually from 57.5 µM), inactives show top-dose activity change, negative = inhibition, actives largely listed as inhibitors | hit rate 0.37% among 290,000; note: % is set by controls: 0 for no effect and ±100 for the full control effect
Target sequence (Q27686 whole entry, looked up): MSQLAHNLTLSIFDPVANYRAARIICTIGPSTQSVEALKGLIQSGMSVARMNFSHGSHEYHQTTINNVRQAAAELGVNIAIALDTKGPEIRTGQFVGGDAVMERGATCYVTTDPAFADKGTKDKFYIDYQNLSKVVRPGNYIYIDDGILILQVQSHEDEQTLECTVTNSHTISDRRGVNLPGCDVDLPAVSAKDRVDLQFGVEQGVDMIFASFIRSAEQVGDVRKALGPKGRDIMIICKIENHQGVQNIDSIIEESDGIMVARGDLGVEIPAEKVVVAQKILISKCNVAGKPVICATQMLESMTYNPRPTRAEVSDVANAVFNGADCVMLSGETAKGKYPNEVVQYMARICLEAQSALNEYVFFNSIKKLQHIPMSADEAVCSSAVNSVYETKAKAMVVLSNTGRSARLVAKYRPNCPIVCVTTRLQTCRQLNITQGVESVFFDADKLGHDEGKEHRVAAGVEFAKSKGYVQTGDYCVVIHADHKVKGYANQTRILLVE
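0.1 nM LmPK, 0.5 mM PEP, 0.1 mM ADP; 50 mM imidazole pH 7.2, 7 mM MgCl2, 50 mM KCl; 1 h RT. Kinase-Glo luminescence readout, normalized to no-enzyme (full inhibition) and uninhibited wells.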
Sm TGR inh: inhibitors of Schistosoma mansoni thioredoxin glutathione reductase; Q962Y6; purified TGR, DTNB reduction, TNB absorbance 405 nm; Potency, µM (doses to about 114 µM), for the others: at the highest dose activity change, negative = inhibition, most hits filed as inhibitors; hit rate 3% among 360,000; note: % is set by controls: 0 for no effect and ±100 for the full control effect; nearly all actives have a fitted effect of over 60% in size
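Kinetic colorimetric format: TGR-catalysed, NADPH-driven DTNB reduction monitored via TNB absorbance. Enzyme dispensed at 20 nM; compound exposure 15 min at room temperature before reaction start.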
NS1 inh: influenza NS1 inhibition; Potency, µM (top dose mostly 46.1 µM), without a hit: at the top dose activity, positive = more growth; hit rate 0.4% among 270,000; calls by dose curve; note: actives are rising curves; nearly all actives have a fitted effect of over 50% in size
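In this qHTS, NS1 from influenza A is expressed in budding yeast, where it slows growth. Cells are switched from glucose to 2% galactose medium (pH 6.0, -URA), treated with compound, and growth recovery is read at OD600.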
Tb PYK inh: T. brucei pyruvate kinase inhibition; AID 624173; Q57TT1; TbPYK enzyme, Kinase-Glo Plus ATP luminescence, 45 min; Potency, µM (titrated, usually from 76.8 µM), for the others: at the top dose activity, negative = inhibition, usual class: inhibitors; hit rate 0.12% among 410,000; note: % is set by controls: 0 for no effect and ±100 for the full control effect; nearly all actives have a fitted effect of over 50% in size
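T. brucei PYK with substrate was exposed to pin-transferred compounds across a concentration series, then started with 130 uM ADP (final). After 45 min at room temperature, Kinase-Glo Plus luminescence was read, normalized and curve-fitted.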
SARS PLpro yeast: inhibitors of SARS-CoV papain-like protease in yeast; S. cerevisiae expressing SARS-CoV PLpro, growth rescue; Potency, µM (top dose mostly 32.9 µM), inactives show at the highest dose activity, positive = growth rescue, hits mostly activators; hit rate 0.19% among 330,000; calls by dose curve; note: 0% is about no effect; nearly all actives have a fitted effect of over 55% in size
RE007 growth inh: less growth of the S. pombe RE007 Vpr strain. hit rate 0.21% among 360,000. Potency, µM (highest dose often 92.2 µM), for the others: at the top dose activity change, negative = less growth, usual class: inhibitors. S. pombe RE007 Vpr strain, BacTiter-Glo ATP luminescence, 24 h; active = well fitted falling curve with a large enough effect; inconclusive = small, poorly fitted or top-dose-only effect; inactive = no such curve, though single readings can be large or run the other way; note: % is set by controls: 0 for no effect and ±100 for the full control effect; nearly all actives have a fitted effect of over 50% in size
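Fission yeast strain RE007, carrying one chromosomally integrated HIV-1 vpr copy, was seeded at OD 0.01 in PMG+AL medium with 23 nL pinned compound. After 24 h at 30 °C and 99% humidity, viability was read by BacTiter-Glo luminescence.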
* hit, by the source's call; ? = inconclusive; . = not tested or not shown; [ ] = remark or other dose. This is a sample that favours compounds with a hit; in the whole collection about 3.3% have one here. Unless noted, calls come from the whole dose curve; as a rule, active = well fitted curve in the direction sought with a large enough effect; inconclusive = small, poorly fitted or top-dose-only effect, or another doubt; inactive = no such curve, though single readings can be large; an effect the other way counts as inactive or inconclusive. Potency is the fitted concentration of half-maximal effect.

SMILES	LmPK inhibitor	Sm TGR inh	NS1 inh	Tb PYK inh	SARS PLpro yeast	RE007 growth inh
C=CCc1cc(OC)ccc1OCCCCn1cncn1	-1.7%	?	-28.6%	14.9%	?	-3.6%
CN1CCN(C(=O)/C=C/c2ccccc2)CC1	2.0%	-13.1%	-4.8%	-7.7%	-3.9%	12.3%
CC(C)Cn1c(-c2nn(C)cc2Cl)n[nH]c1=S	12.6µM*	3.0%	0.5%	?	0.8%	11.1%
COc1cccc(-n2c(Cn3nc(C(F)(F)F)cc3C)n[nH]c2=S)c1	-5.7%	15.4%	-8.5%	3.98µM*	6.2%	.
Cc1ccccc1CN1CCN(C(=O)c2cccc3ccccc23)CC1	5.7%	1.6%	-31.4%	13.4%	2.0%	23.2%
c1ccc(-c2nn3c(-c4ccco4)nnc3s2)nc1	-0.1%	25.1µM*	-23.0%	-14.3%	-7.2%	-17.0%
NC(CSCc1ccccc1Cl)C(=O)O (stereo not drawn)	-1.9%	15.8µM*	.	-0.6%	-1.0%	12.8%
CCOC(=O)CNC(=O)c1cc(C)oc1C	1.0%	35.5µM*	6.0%	.	3.4%	.
COc1ccc(C2=CC(=O)N(Nc3ccccc3)C2=O)cc1	-1.3%	-13.9%	.	-8.5%	-12.5%	4.0%
O=C(O)/C=C\C=C/c1ccc2c(c1)OCO2	.	.	-4.1%	.	.	.
O=C(NC1CCCCC1)c1ccc(CS(=O)Cc2ccccc2Cl)o1 (stereo not drawn)	0.1%	44.7µM*	-6.4%	-6.4%	-0.5%	-6.2%
COc1cc(/C=N/NC(=O)c2ccoc2C)ccc1O	?	-11.6%	-6.2%	-14.4%	?	14.2%
COc1ccc(C2=Nc3ccccc3N(CC(=O)Nc3cccc(C(C)=O)c3)C(=O)C2)cc1	.	2.4%	.	4.1%	.	.
Cc1ccccc1-c1nc(CS(=O)CC(=O)NCc2ccccc2)c(C)o1 (stereo not drawn)	-3.2%	22.4µM*	-7.3%	0.1%	-0.8%	8.2%
CC1=CC(=O)C(C(C)C)=C/C1=N/OS(=O)(=O)c1ccccc1	2.8%	25.1µM*	-100.7%	-15.6%	-4.9%	?
CC1CN(C(=O)/C=C/c2ccc([N+](=O)[O-])s2)CC(C)O1 (stereo not drawn)	0.0%	20µM*	.	-2.0%	2.8%	-27.8%
Cc1cc(-c2onc3ccc(Cl)cc23)ccc1O	-8.0%	39.8µM*	20.2%	-7.0%	-2.6%	-1.2%
CCN(CC)c1ccc(/C=N/NC(=O)c2ccoc2C)cc1	14.1µM*	29.9%	-8.9%	?	-1.2%	-25.9%
C/C(=N/O)[C@@H]1C[C@H](CC(=O)O)C1(C)C	.	.	0.0%	.	.	.
Cc1cc(OCCCSc2nc(-c3ccc(C(C)(C)C)cc3)nc3cc(=O)[nH]n23)ccc1Cl	.	-19.2%	.	-3.8%	.	.
N#Cc1c2n(c3c(=S)nc[nH]c13)CCCCC2	22.4µM*	-1.5%	10.2%	?	0.4%	-1.3%
O=C(CCS(=O)(=O)c1cc(Br)cc2c1N(C(=O)C1CC1)CC2)NCc1ccc(Cl)cc1	.	-0.4%	.	-7.1%	.	.
Cc1c(C(=O)OCC(C)C)[nH]c2c1C(=O)CC(c1ccco1)C2 (stereo not drawn)	-0.7%	?	-18.0%	-7.6%	16.0%	-7.9%
CC(=O)c1cccc(NC(=O)CSc2nnc(C(C)N(C)C)n2-c2ccc(F)cc2)c1 (stereo not drawn)	-0.7%	17.9%	2.6%	-7.2%	-1.2%	0.2%
Cc1c(N)c(C(C)(C)C)cc(C(C)(C)C)c1[N+](=O)[O-]	-2.7%	1.9%	-5.3%	-0.1%	9.7%	31.6µM*
CCCOc1ccc(N)cc1N	-2.6%	1.78µM*	-3.6%	-29.7%	-14.1%	-19.4%
CN(C)c1ccc(-n2c(CCC(=O)O)ccc2-c2ccccc2)cc1	.	?	.	-11.0%	.	.
CC(C)NC(=O)c1ccc2c3n(nc2c1)-c1ccc(Cl)cc1CO3	-3.6%	9.3%	0.6%	-8.7%	-1.6%	-0.7%
CCCOc1ccc(C2C(C(=O)c3ccco3)=C(O)C(=O)N2CCN2CCOCC2)cc1OC (stereo not drawn)	-3.0%	39.8µM*	-1.3%	.	-1.0%	.
COC(=O)CCCC1=CC2=C(c3ccccc3)C(=O)C(C)(OC(=O)C3CCCC3)C(=O)C2=CN1C1CC1 (stereo not drawn)	-1.4%[11.5 µM]	?	0.4%	1.8%	1.5%	-11.3%
